Gal4-VP16 FLuc: Gal4-VP16 reporter inhibition counter-screen. Drosophila S2 Gal4-VP16 UAS-luciferase, luminescence, 20 h. Potency, µM (highest dose often 53.6 µM), for the others: top-dose activity, negative = inhibition, usual class: inhibitors. 310,000 compounds, 3.5% hits;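 also: Gal4-VP16 expression switched on by copper sulfate through the metallothionein promoter; nearly all actives have a fitted effect of over 50% in size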
TDP1 cell noCPT: qHTS for Inhibitors of human tyrosyl-DNA phosphodiesterase 1 (TDP1): qHTS in cells in absence of CPT | DT40 Tdp1-/- hTDP1 cells, no CPT, ATP luminescence, 48 h | Potency, µM (doses to about 46.2 µM), inactives show at the highest dose activity change, negative = growth inhibition, actives largely listed as inhibitors | 420,000 compounds, 15% hits; also: nearly all actives have a fitted effect of over 55% in size
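Cells were dispensed at 400 per well, compounds added by pin tool, plates incubated ≥48 hr at 37 °C, then CellTiter-Glo added for 30 min at room temperature before luminescence reading. Line: DT40 Tdp1-/- complemented with hTDP1; camptothecin omitted.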
RORg inh: inhibitors of mouse ROR gamma transcriptional activity; Potency, µM (series often up to 53.6 µM), for inactives: at the highest dose activity change, negative = inhibition, usual class: inhibitors; P51450; 310,000 compounds, 5.4% hits; Drosophila S2 Gal4-RORgamma UAS-luciferase reporter, 20 h; also: nearly all actives have a fitted effect of over 60% in size
Target sequence (P51450 whole entry, looked up, the tested form may be a part): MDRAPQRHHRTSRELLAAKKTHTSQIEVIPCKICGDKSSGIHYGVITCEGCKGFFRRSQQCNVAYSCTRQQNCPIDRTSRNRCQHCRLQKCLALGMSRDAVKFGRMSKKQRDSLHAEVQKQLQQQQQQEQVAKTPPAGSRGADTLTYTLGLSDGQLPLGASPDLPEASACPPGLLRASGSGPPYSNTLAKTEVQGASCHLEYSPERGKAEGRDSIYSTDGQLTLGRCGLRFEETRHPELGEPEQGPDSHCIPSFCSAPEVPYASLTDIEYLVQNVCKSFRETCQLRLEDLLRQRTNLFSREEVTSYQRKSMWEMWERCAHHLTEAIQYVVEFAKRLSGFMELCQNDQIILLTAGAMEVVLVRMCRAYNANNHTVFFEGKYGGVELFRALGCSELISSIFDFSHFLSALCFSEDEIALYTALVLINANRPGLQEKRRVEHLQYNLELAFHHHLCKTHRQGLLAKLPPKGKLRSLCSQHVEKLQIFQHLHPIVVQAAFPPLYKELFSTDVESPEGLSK
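Schneider cells (Drosophila), stable Gal4 DBD–ROR gamma + UAS-luc; 1 hr cmpd preincubation; Cu2+ induction 700 uM final; 20 hr ambient; luminescence.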
TDP1 cell CPT: DT40-hTDP1 cell growth loss with CPT; chicken DT40 Tdp1-/-;hTDP1 cells + 20 nM CPT, ATP luminescence, 48 h; Potency, µM (series often up to 46.2 µM), inactives show at the highest dose activity change, negative = growth inhibition, usual class: inhibitors; 420,000 compounds, 12% hits; AID 686979; also: nearly all actives have a fitted effect of over 55% in size
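Cell growth measured by CellTiter-Glo luminescence after a minimum 48 h, 37 C compound exposure with 20 nM CPT in Tdp1-knockout DT40 cells stably expressing hTDP1, seeded 400/well; qHTS titration format.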
ELG1 repair inh: ELG1-dependent DNA repair inhibition. HEK293T ELG1-luciferase reporter, luminescence, 16 h; DNA damage induced by 5-fluorouridine. Potency, µM (series often up to 46.1 µM), without a hit: at the top dose activity change, negative = inhibition, hits mostly inhibitors. 330,000 compounds, 2.3% hits; also: nearly all actives have a fitted effect of over 55% in size
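HEK293T cells expressing luciferase-tagged ELG1 (2,000/well) received 5-Fluorouridine plus compound or DMSO for 16 hr at 37 °C. Luciferase was read by ONE-Glo luminescence after 30 min at room temperature.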
12-LOX inh: ALOX12 (human) lipoxygenase inhibition | AID 1671190 | purified 12hLO, xylenol orange hydroperoxide absorbance | 580,000 compounds, 1.1% hits | P18054 | Potency, µM (series often up to 108 µM), for inactives: at the top dose activity change, negative = inhibition, hits mostly inhibitors
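Hydroperoxide product was detected by ferrous iron/xylenol orange as the 573 to 405 nm absorbance ratio. Arachidonic acid at 40 uM (final) was turned over for 30 min at room temperature by 150 nM human 12hLO, pH 7.0 Hepes buffer, after 15 min compound preincubation.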
* = called active by the depositor; ? = inconclusive; / = no result shown; ! = repeats disagree; [ ] = remark or other dose. Shown are actives, neighbours in structure and some others; about 15% of the full set was active somewhere. Calls follow the shape of the dose curve; as a rule, active = well fitted curve in the direction sought with a large enough effect; inconclusive = small, poorly fitted or top-dose-only effect, or another doubt; inactive = no such curve, though single readings can be large; an effect the other way counts as inactive or inconclusive. % is scaled to controls: 0 for no effect and ±100 for the full control effect; potency is read from the fitted curve at half-maximal effect.

SMILES	Gal4-VP16 FLuc	TDP1 cell noCPT	RORg inh	TDP1 cell CPT	ELG1 repair inh	12-LOX inh
CCOc1ccc(CCNC(=O)CN2C(=O)COc3ccc(S(=O)(=O)N(CC)CC)cc32)cc1	/	?	/	23µM*	/	0%
CCCCOc1ccccc1-c1ccccc1CN1[C@@H](C(C)C)COCCS1(=O)=O	/	18µM*	/	16µM*	-4%	?
O=[S+]1([O-])NCC2(CCCN(Cc3ccc(F)cc3)C2)Oc2ncccc21 (configuration not stated)	/	/	/	/	/	3%[6.33 µM]
COc1cc(C(=O)Nc2ccccc2)nc2ccc(Cl)cc12	/	/	/	/	/	1%
COc1ccc(NC(=O)CN2C(=O)/C(=C3\SC(=S)N(C4CCS(=O)(=O)C4)C3=O)c3ccccc32)cc1 (configuration not stated)	1%	18µM*	-22%	9.2µM*	2%	?
CCOC(=O)C1(CCOc2ccccc2)CCN(C(=O)c2ccc(-n3cccn3)cc2)CC1	-8%	21µM*	0%	?	?	7%
Cc1cc(C(=O)Nc2cccc3ccccc23)c(C)o1	-10%	-22%	-6%	23µM*	?	22%
OC1CCN(Cc2ccc(OCc3ccccc3)cc2)CC1	?	-5%	10µM*	5%	?	-2%
C[C@@H]1CN([C@@H](C)CO)S(=O)(=O)c2ccc(Br)cc2O[C@H]1CN(C)Cc1ccccn1	/	23µM*	/	15µM*	/	-6%
O=C(c1cc(C2CC2)nn1-c1ccccc1)N1CCN(S(=O)(=O)c2ccccc2)CC1	/	16µM*	/	?	-18%	-25%
COCC1CCCN(C(=O)c2cc(COc3ccc(C(C)=O)cc3)on2)C1 (configuration not stated)	/	-28%	/	-22%	/	6%
C1CNC(c2nc(CCOCC3CC3)no2)C1 (configuration not stated)	/	/	/	/	/	50%
CN(C)CCN(C)[C@@H]1[C@H](O)[C@H](CO)O[C@@H]1CNC1CCN(C)CC1	/	/	/	/	/	56%
COC(=O)c1ccc2cc(C(=O)O)ccc2c1	/	/	/	/	/	58%
CC(=O)Nc1ccc(NC(=O)CSc2nc(=O)n(Cc3cccnc3)c3c2CCC3)cc1	/	-4%	/	0%	/	1%
COc1cc(CNCCc2c[nH]c3ccccc23)ccc1OCc1ccccc1F	?	?	?	18µM*	10%	-22%
COc1ccc(C2Cn3nnc(-c4nc(-c5ccc(F)c(F)c5)no4)c3CO2)cc1 (configuration not stated)	/	/	/	/	/	47%
Cc1ccc(CNC(=O)c2ccc3c(c2)CCN3S(=O)(=O)c2ccccc2)cc1	/	?	/	?	/	-5%
O=C1CSC(=S)N1c1cccc(Cl)c1	-17%	-2%	-14%	-21%	-11%	-7%
O=S(=O)(/N=S1\CC=CCN1S(=O)(=O)c1ccccc1)c1ccccc1 (configuration not stated)	/	21µM*	/	?	/	?
CCN(CC)S(=O)(=O)c1ccc(OC)c(NC(=O)CSCc2c(C)noc2C)c1	/	23µM*	/	?	-24%	2%
COc1cccc(NC(=O)CN(C)C(=O)/C=C/c2ccc(S(=O)(=O)N3CCCCCC3)cc2)c1	/	18µM*	/	?	/	-12%
Nc1c2c(nc3sc4c(c13)CCCC4)-c1ccccc1CC2	10µM*	?	?	-20%	?	53%
CCN(CC)C(=O)C1CCCN(c2ncnc3onc(C)c23)C1 (configuration not stated)	/	?	/	?	/	-11%
C/C(=N\NC(=O)C1CC1)c1ccc(N2CCOCC2)cc1	-3%	-1%	1%	3%	24%	9%
SMILES	Gal4-VP16 FLuc	TDP1 cell noCPT	RORg inh	TDP1 cell CPT	ELG1 repair inh	12-LOX inh
O=C(O)/C(=C\c1ccccc1OC(F)F)Sc1nnc(-c2ccc(F)cc2)o1	-8%	?	8%	21µM*	?	19%
CCOC(=O)c1cc2c(ccn2C)n1CC(=O)N1CCN(c2ccccc2OC)CC1	2%	/	-6%[10 µM]	/	?	/
Cc1ccc(-n2c3nc(=O)[nH]c(=O)c-3cc3cc([N+](=O)[O-])ccc32)cc1C	?	1.3µM*	?	0.58µM*	?	?
Cc1oc(-c2cccc(Cl)c2)nc1Cn1c(SCc2ccc(F)cc2)nc2cccnc21	/	26µM*	/	26µM*	/	-15%
COc1ccc(NC(=O)Nc2nc(C(N)Cc3ccc(C(F)(F)F)cc3)cs2)cc1 (configuration not stated)	/	16µM*	/	?	/	?
CN1CCN(C(=O)c2cccnc2)CC12CCC(=O)N(CC1CC1)CC2 (configuration not stated)	/	/	/	/	/	43%
COc1ccc2c(c1OC)C(=O)OC2Nc1nc(-c2ccc(C)cc2)cs1 (configuration not stated)	/	/	/	/	/	-29%
COc1ccccc1-c1nc(N2CCOCC2)c2ccccc2n1	-8%	-27%	6%	-2%	/	-26%
CC[C@H]1CN(Cc2ccc(OC)cc2O)CC[C@H]1CC(=O)N(C)CC#N	/	/	/	/	/	-10%[176 µM]
CC(C)c1ccc(-c2nnn(Cc3cc4c(cc3Br)OCO4)n2)cc1	/	/	/	/	/	-9%
COc1cc(NC(=O)[C@H]2CCC[C@H]2NC(=O)c2cnc(C)cn2)cc(OC)c1OC	/	/	/	/	/	2%
CN(C)Cc1cc(C[C@@H]2C[C@H](NC(=O)COc3ccccc3)C2(C)C)no1	/	/	/	/	/	30%[176 µM]
O=C(CSc1nnc(Cn2nnc3ccccc32)o1)N(Cc1ccc(Cl)cc1)c1ccccc1	?	7.3µM*	-72%	7.3µM*	-21%	-5%
COc1ccc(-c2nnc3n2CCN([S+](=O)([O-])c2ccc(C)cc2)C3)cc1	/	/	/	/	/	-4%
CCOc1ccc(CCNC(=O)c2ccc3nc(N4CCC(C)CC4)sc3c2)cc1OCC	/	5.2µM*	/	6.5µM*	/	-15%
COc1cccc(Nc2nc3ccccc3c(=O)[nH]2)c1	-7%	-30%	4%	-20%	?	-13%
CC(C)N1CCC(NC(=O)c2ccc3ccccc3c2)CC1	/	/	/	/	/	-28%
COc1ccc(/C=C/C(=O)c2cc(F)ccc2OC(=O)c2ccccc2OC)cc1OC	?	4.6µM*	18%	4.1µM*	?	-5%
COc1ccc(C2(CNC(=O)c3ccccc3)CCOCC2)cc1	-3%	-3%	16%	-3%	5%	?
CCSc1nc2ccccc2n1C(=O)/C=C/c1ccc(OC)c(OC)c1	?	3.3µM*	7.1µM*	4.1µM*	?	0%
Cn1ccc2c(-c3cccnc3)cc3c(c21)C1CCC3C1 (configuration not stated)	/	?	/	?	/	2%
